Potency, max response and outcome data for 24 molecules are collected here from PubChem BioAssay (Tox21).

Test [1] can be described thus: qHTS RealTime-Glo MT Cell Viability Assay in HEK293 cells - 16 hour (AID 1224872). Also: nearly all actives have a fitted effect of over 50% in size. Also: potency is read from the fitted curve at half-maximal effect. The method in brief:
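Quantitative high-throughput screen of the Tox21 10K library in HEK293: cells and RealTime-Glo reagents plated together, compound added at 5 h, luminescence monitored through 40 h at 37 C.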
Background: qHTS replaces the single test concentration by a dilution series.

A short description of test [2]: qHTS RealTime-Glo MT Cell Viability Assay in HepG2 cells - 8 hour (AID 1224873). Also: nearly all actives have a fitted effect of over 55% in size. Also: potency is read from the fitted curve at half-maximal effect. The method in brief:
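HepG2 cells mixed with RealTime-Glo MT reagents (NanoLuc plus cell-permeant prosubstrate) were seeded at 600 cells/well, incubated 5 h at 37 C/5% CO2, then pinned with compounds in DMSO; nonlytic luminescence tracked viability during 40 h treatment.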

A short description of test [3]: qHTS RealTime-Glo MT Cell Viability Assay in HEK293 cells - 40 hour (AID 1224874). Also: nearly all actives have a fitted effect of over 50% in size. Also: potency is read from the fitted curve at half-maximal effect. Conditions: RealTime-Glo luminescence; max response: stronger effect = lower value. The method in brief: (§1)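 600 HEK293 cells per well, dispensed already mixed with RealTime-Glo MT reagents. Compound dosing came 5 h later. The same wells were read for luminescence at 0, 8, 16, 24, 32 and 40 h of exposure at 37 C.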

Test [4] is described as follows: A CellTox Green Cytotoxicity Assay to monitor cytotoxicity in HepG2 cells - 16 hour (AID 1224876). Also: nearly all actives have a fitted effect of over 45% in size. Also: potency is read from the fitted curve at half-maximal effect. In short, it runs like this:
(§2)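 First, HepG2 cells (600/well) mixed with reagent were plated; second, after 5 h at 37 C they received compounds via pintool; third, fluorescence was measured at 0 h through 40 h at 8 h intervals.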

Test [5] is described as follows: qHTS RealTime-Glo MT Cell Viability Assay in HepG2 cells - 32 hour (AID 1224877). Also: nearly all actives have a fitted effect of over 55% in size. Also: potency is read from the fitted curve at half-maximal effect. The method in brief: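 Compound treatment began 5 h after plating HepG2 cells (600/well) with NanoLuc luciferase and prosubstrate. Plates stayed at 37 C for 40 h; luminescence was captured at six time points, 0 h through 40 h.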
Test [6] can be described thus: A CellTox Green Cytotoxicity Assay to monitor cytotoxicity in HepG2 cells - 24 hour (AID 1224878). Also: nearly all actives have a fitted effect of over 45% in size. Also: potency is read from the fitted curve at half-maximal effect. In short, it runs like this:
as §2

A short description of test [7]: A CellTox Green Cytotoxicity Assay to monitor cytotoxicity in HepG2 cells - 40 hour (AID 1224879). Also: nearly all actives have a fitted effect of over 40% in size. Also: potency is read from the fitted curve at half-maximal effect. The method in brief: as §2
Test [8] is described as follows: qHTS RealTime-Glo MT Cell Viability Assay in HEK293 cells - 0 hour (AID 1224880). Also: top concentration of the series differs between compounds; nearly all actives have a fitted effect of over 45% in size. In short, it runs like this: as §1
Test [9] in a line: A CellTox Green Cytotoxicity Assay to monitor cytotoxicity in HEK293 cells - 24 hour (AID 1224875). Also: series mostly up to about 77 µM; nearly all actives have a fitted effect of over 45% in size. The method in brief: (§3)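 Dead-cell fluorescence measured kinetically: asymmetric cyanine dye, HEK293, 600 cells/well, 5 h settle, 23 nL cpd/DMSO, 37 C, reads 0–40 h every 8 h.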
Test [10] in a line: A CellTox Green Cytotoxicity Assay to monitor cytotoxicity in HEK293 cells - 32 hour (AID 1224881). Also: nearly all actives have a fitted effect of over 40% in size. Also: potency is read from the fitted curve at half-maximal effect. The method in brief:
as §3

Results filed as inconclusive are left out. Unmarked numbers belong to inactive results. Active and inactive are the calls of the source. Calls follow the shape of the dose curve; as a rule, active = well fitted curve in the direction sought with a large enough effect in the repeat runs; inconclusive = weak or mixed curves; inactive = no such curve, though single readings can be large; an effect the other way counts as inactive or inconclusive.
% is scaled to controls: 0 for no effect and ±100 for the full control effect.

Take `Cc1ccccc1CO[C@@H]1C[C@@]2(C(C)C)CC[C@]1(C)O2`: the Potency result in test [1], in test [2], in test [4], in [5], in test [6] and in [7] was “inactive” throughout. In addition, in test [3], the max response is -15.4%. Further, the result in [8] was inactive.

Regarding `CN1C(=S)CN=C(c2ccccc2)c2cc(Cl)ccc21`, the Potency entry in [1], in test [2], in [9], in test [4], in [5] and in [6] was “inactive” throughout. The Potency entry in test [7] was “inactive”. The call in [8] was inactive.

Take `Nc1ccccc1Cl`: the Potency entry in test [1], in test [2], in [9], in test [4], in test [5] and in test [6] was “inactive” throughout. The Potency result in test [7] and in test [10] was “inactive” throughout. Besides, in [8], the molecule was classed as inactive.

Regarding `ClC(Cl)(Cl)C(Cl)(Cl)Cl`, the Potency entry in [1], in test [2], in test [9], in test [4], in [5] and in test [6] was “inactive” in each case. The Potency entry in [7] and in test [10] was “inactive” throughout. For the same molecule, the call in test [8] was inactive.

With `CN/C(=N\[N+](=O)[O-])NCC1CCOC1` (stereo not given), the Potency entry in [1], in test [2], in [9], in [4], in test [5] and in test [6] was “inactive” in each case. Moreover, the Potency entry in [7] and in [10] was “inactive” each time. Besides, the call in [8] was inactive.

Regarding `CNC(=O)O/N=C(\C)SC`, the Potency entry in [1], in test [2], in test [9], in test [5], in test [6] and in [7] was “inactive” throughout. Further, the Potency entry in [10] was “inactive”. Further, in test [4], the Potency was 0.219 µM (active). The call in test [8] was inactive.

`CCCCOC(=O)c1ccccc1N`: the Potency entry in [1], in [2], in test [4] and in test [5] was “inactive” in each case. The max response in [3] was 0.429%. The Potency is 49.3 µM (active) in [6] and 55.3 µM (active) in test [7]. For the same molecule, the result in test [8] was inactive.

As for `CC(C)[N+](=O)[O-]`, the Potency result in test [1], in test [2], in test [9], in [4], in [5] and in [6] was “inactive” each time. Moreover, the Potency entry in test [7] and in test [10] was “inactive” each time. For the same molecule, the outcome in test [8] was inactive.

For the molecule `COC(=O)C(C)Oc1ccc(Oc2ccc(Cl)cc2Cl)cc1` (stereo not given), the Potency entry in test [1], in test [2], in test [9], in test [4], in test [5] and in test [6] was “inactive” each time. Besides, the Potency result in test [7] and in test [10] was “inactive” throughout. The molecule was called inactive in test [8].

Turning to `COC(=O)C1=CCCN(C)C1`, the Potency result in test [1], in [2], in [9], in test [5], in [6] and in test [7] was “inactive” each time. Besides, in test [10], the Potency result was “inactive”. For the same molecule, the max response in [3] was 3.81%. Further, in test [8], the molecule was classed as inactive.

`COc1cc(C[C@@H](C)N)c(OC)cc1C`: the Potency result in [1], in [2], in [9], in [4], in [5] and in test [6] was “inactive” each time. Also, the Potency entry in [7] and in test [10] was “inactive” throughout. In test [8], the molecule was classed as inactive.

Turning to `CC(C)COP(=O)(OCC(C)C)OCC(C)C`, the Potency result in test [1], in [2], in test [9], in test [4], in [5] and in test [7] was “inactive” in each case. Moreover, the Potency result in test [10] was “inactive”. Besides, the max response in test [3] is 0.408%.

On to `NC(=O)c1cc([N+](=O)[O-])cc([N+](=O)[O-])c1`, for which the Potency entry in [1], in test [2], in test [9], in test [4], in test [5] and in test [6] was “inactive” each time. In addition, the Potency entry in test [7] and in [10] was “inactive” in each case. In [8], the call was inactive.

For `COc1cc2c(cc1OC)[C@@]13CCN4CC5=CCO[C@H]6CC(=O)N2[C@H]1[C@H]6[C@H]5C[C@H]43`, the Potency entry in [1], in [2], in test [9], in test [4], in [5] and in test [6] was “inactive” throughout. For the same molecule, the Potency entry in [7] and in [10] was “inactive” throughout. Besides, the result in [8] was inactive.

Regarding `Nc1n[nH]c(N)n1`, the Potency result in test [1], in test [2], in test [9], in test [4], in [5] and in test [6] was “inactive” each time. The Potency result in test [7] and in test [10] was “inactive” each time. Further, in test [8], the molecule was called inactive.

Regarding `O=C(N[C@H]1CN2CCC1CC2)c1cc2ccoc2cn1`, the Potency result in test [1], in test [2], in test [9], in test [4], in test [5] and in test [10] was “inactive” throughout. Moreover, in test [3], the max response is 8.57%. Moreover, the molecule was classed as inactive in [8].

With `CCC1(c2ccccc2)C(=O)NC(=O)NC1=O`, the Potency result in test [1], in test [2], in test [9], in test [4], in test [5] and in test [6] was “inactive” each time. Also, the Potency entry in test [7] and in [10] was “inactive” each time. In addition, in [8], the call was inactive.

Turning to `COc1ccc(C(=O)N2CCCC2=O)cc1`, the Potency result in test [1], in test [2], in test [9], in test [5] and in test [10] was “inactive” in each case. Also, the max response in test [3] was -7.3%. Moreover, the molecule was classed as inactive in test [8].

As to `N#CC(CCc1ccc(Cl)cc1)(Cn1cncn1)c1ccccc1` (stereo not given), the Potency in [1] was 21.9 µM (active); in test [2], 38.9 µM (active); in test [3], 17.4 µM (active); in test [4] it was 21.9 µM (active); in test [5], 43.6 µM (active); in test [6], 21.9 µM (active). Besides, the Potency was 24.5 µM (active) in test [7] and 54.9 µM (active) in [10]. Further, the result in test [8] was inactive.

Take `O=C1OC(c2ccc(O)c(S(=O)(=O)O)c2)(c2ccc(O)c(S(=O)(=O)O)c2)c2c(Br)c(Br)c(Br)c(Br)c21`: the Potency result in [1], in test [2], in test [9], in test [4], in test [5] and in test [6] was “inactive” throughout. In addition, the Potency entry in test [7] and in test [10] was “inactive” throughout. In addition, in test [8], the result was inactive.

Consider `CC(C)(C)NCC(O)c1cc(Cl)c(N)c(Cl)c1` (stereo not given), for which the Potency result in test [1], in [2], in [9], in test [4], in test [5] and in [6] was “inactive” throughout. The Potency entry in [7] and in [10] was “inactive” each time. For the same molecule, the result in test [8] was inactive.

As for `CN1CCC(O)(c2ccc(F)cc2)C(C(=O)c2ccc(F)cc2)C1` (stereo not given), the Potency result in [1], in [2] and in [9] was “inactive” throughout. In addition, in test [3], the max response was -17.3%. Also, the molecule was called inactive in test [8].

For the molecule `CC(Cl)(Cl)[N+](=O)[O-]`, the Potency result in test [1], in test [2], in test [9], in test [4], in test [5] and in [6] was “inactive” throughout. The Potency result in test [7] and in test [10] was “inactive” in each case. Also, the outcome in test [8] was inactive.

Turning to `CNC(=O)Oc1cccc(C(C)C)c1`, the Potency entry in test [1], in test [2], in [9], in [4], in test [5] and in [6] was “inactive” each time. Moreover, the Potency entry in test [7] and in test [10] was “inactive” in each case. Also, the molecule was classed as inactive in test [8].
